Test results reported in PubChem BioAssay AID1159580 (chemical genetic matrix, 2015).
Among all 5,500 compounds or so, about 2,000 (36%) were called active. Another 18% or so got no clear call; they are omitted. The list shows a part of the results. A number with no mark means an inactive call. Cut-off read from the data, not from the text of the source: active = normalized growth mostly below about 0.91 (no sharp cut-off); inconclusive = no clear call, values can overlap the other calls; inactive = mostly above about 0.92.

Assay: chemical genetic growth profiling, strain panel (AID 1159580);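 note: tested at 20 µM; growth read once vehicle control cultures reached saturation at 30 °C; 1 = growth at the plate median or of vehicle wells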
Conditions: growth OD

c1ccc(CC2=NCCN2)cc1
normalized growth (S. cerevisiae deletion strains, locus YJR075W, strain HOC1, stronger effect = lower value): 1
normalized growth (S. cerevisiae deletion strains, locus YKL009W, strain mrt4, stronger effect = lower value): 0.695 (active)
normalized growth (S. cerevisiae deletion strains, locus YKL068W, stronger effect = lower value): 0.837 (active)
normalized growth (S. cerevisiae deletion strains, locus YKL085W, strain MDH1 (second series), stronger effect = lower value): 0.836 (active)
normalized growth (S. cerevisiae deletion strains, locus YKL085W, strain MDH1, stronger effect = lower value): 0.836 (active)
normalized growth (S. cerevisiae deletion strains, locus YKL160W, strain elf1, stronger effect = lower value): 1.03
normalized growth (S. cerevisiae deletion strains, locus YKL190W, strain CNB1, stronger effect = lower value): 0.998
normalized growth (S. cerevisiae deletion strains, locus YKR001C, strain vps1, stronger effect = lower value): 0.913
normalized growth (S. cerevisiae deletion strains, locus YKR026C, strain gcn3, stronger effect = lower value): 1.03
normalized growth (S. cerevisiae deletion strains, locus YKR091W, strain srl3, stronger effect = lower value): 1.01
normalized growth (S. cerevisiae deletion strains, locus YLL001W, strain dnm1, stronger effect = lower value): 1.01
normalized growth (S. cerevisiae deletion strains, locus YLL026W, stronger effect = lower value): 1.02
normalized growth (S. cerevisiae deletion strains, locus YLL041C, strain sdh2, stronger effect = lower value): 1.01
normalized growth (S. cerevisiae deletion strains, locus YLR027C, strain aat2, stronger effect = lower value): 1.02
normalized growth (S. cerevisiae deletion strains, locus YLR039C, strain RIC1, stronger effect = lower value): 0.931
normalized growth (S. cerevisiae deletion strains, locus YLR058C, strain SHM2, stronger effect = lower value): 0.984
normalized growth (S. cerevisiae deletion strains, locus YLR102C, strain apc9, stronger effect = lower value): 0.897 (active)
normalized growth (S. cerevisiae deletion strains, locus YLR113W, strain HOG1, stronger effect = lower value): 0.957
normalized growth (S. cerevisiae deletion strains, locus YLR221C, strain rsa3, stronger effect = lower value): 0.997
normalized growth (S. cerevisiae deletion strains, locus YLR258W, strain gsy2, stronger effect = lower value): 1.01
normalized growth (S. cerevisiae deletion strains, locus YLR262C, strain YPT6 (second series), stronger effect = lower value): 1.03
normalized growth (S. cerevisiae deletion strains, locus YLR262C, strain YPT6, stronger effect = lower value): 0.927
normalized growth (S. cerevisiae deletion strains, locus YLR268W, strain sec22, stronger effect = lower value): 0.905
normalized growth (S. cerevisiae deletion strains, locus YLR320W, strain mms22, stronger effect = lower value): 0.989
normalized growth (S. cerevisiae deletion strains, locus YLR330W, strain CHS5, stronger effect = lower value): 0.97
normalized growth (S. cerevisiae deletion strains, locus YLR342W, strain FKS1 (second series), stronger effect = lower value): 1.01
normalized growth (S. cerevisiae deletion strains, locus YLR342W, strain FKS1, stronger effect = lower value): 1.03
normalized growth (S. cerevisiae deletion strains, locus YLR357W, strain rsc2, stronger effect = lower value): 1.03
normalized growth (S. cerevisiae deletion strains, locus YLR370C, strain arc18, stronger effect = lower value): 1.01
normalized growth (S. cerevisiae deletion strains, locus YLR371W, strain rom2, stronger effect = lower value): 0.909
normalized growth (S. cerevisiae deletion strains, locus YLR384C, strain iki3, stronger effect = lower value): 1.03
normalized growth (S. cerevisiae deletion strains, locus YLR418C, strain cdc73, stronger effect = lower value): 1.01
normalized growth (S. cerevisiae deletion strains, locus YML016C, strain PPZ1, stronger effect = lower value): 1.01
normalized growth (S. cerevisiae deletion strains, locus YML032C, strain rad52, stronger effect = lower value): 0.915
normalized growth (S. cerevisiae deletion strains, locus YML120C, strain ndi1, stronger effect = lower value): 1.01
normalized growth (S. cerevisiae deletion strains, locus YML124C, strain tub3, stronger effect = lower value): 0.904 (active)
normalized growth (S. cerevisiae deletion strains, locus YMR058W, strain fet3, stronger effect = lower value): 1.03
normalized growth (S. cerevisiae deletion strains, locus YMR078C, strain ctf18, stronger effect = lower value): 0.907 (active)
normalized growth (S. cerevisiae deletion strains, locus YMR125W, strain sto1, stronger effect = lower value): 1.01
normalized growth (S. cerevisiae deletion strains, locus YMR129W, stronger effect = lower value): 1.02
normalized growth (S. cerevisiae deletion strains, locus YMR205C, strain PFK2, stronger effect = lower value): 1
normalized growth (S. cerevisiae deletion strains, locus YMR223W, strain ubp8, stronger effect = lower value): 0.916
normalized growth (S. cerevisiae deletion strains, locus YMR231W, strain pep5, stronger effect = lower value): 1.01
normalized growth (S. cerevisiae deletion strains, locus YMR263W, strain SAP30, stronger effect = lower value): 0.978
normalized growth (S. cerevisiae deletion strains, locus YMR307W, strain GAS1, stronger effect = lower value): 1.03
normalized growth (S. cerevisiae deletion strains, locus YNL067W, strain RPL9B, stronger effect = lower value): 0.957
normalized growth (S. cerevisiae deletion strains, locus YNL071W, strain lat1, stronger effect = lower value): 1.03
normalized growth (S. cerevisiae deletion strains, locus YNL128W, strain TEP1, stronger effect = lower value): 1.01
normalized growth (S. cerevisiae deletion strains, locus YNL153C, strain GIM3, stronger effect = lower value): 0.987
normalized growth (S. cerevisiae deletion strains, locus YNL183C, strain NPR1, stronger effect = lower value): 0.943
normalized growth (S. cerevisiae deletion strains, locus YNL209W, strain ssb2, stronger effect = lower value): 1.02
normalized growth (S. cerevisiae deletion strains, locus YNL233W, strain BNI4, stronger effect = lower value): 0.98
normalized growth (S. cerevisiae deletion strains, locus YNL248C, strain rpa49, stronger effect = lower value): 1.05
normalized growth (S. cerevisiae deletion strains, locus YNL250W, strain rad50, stronger effect = lower value): 0.822 (active)
normalized growth (S. cerevisiae deletion strains, locus YNL271C, strain bni1, stronger effect = lower value): 0.837 (active)
normalized growth (S. cerevisiae deletion strains, locus YNL298W, strain CLA4, stronger effect = lower value): 0.79 (active)
normalized growth (S. cerevisiae deletion strains, locus YNL307C, strain MCK1, stronger effect = lower value): 0.877 (active)
normalized growth (S. cerevisiae deletion strains, locus YNL322C, strain KRE1 (second series), stronger effect = lower value): 1.01
normalized growth (S. cerevisiae deletion strains, locus YNL322C, strain KRE1, stronger effect = lower value): 0.987
normalized growth (S. cerevisiae deletion strains, locus YNR049C, strain mso1, stronger effect = lower value): 0.996
normalized growth (S. cerevisiae deletion strains, locus YNR052C, strain pop2, stronger effect = lower value): 0.911 (active)
normalized growth (S. cerevisiae deletion strains, locus YOL006C, strain TOP1, stronger effect = lower value): 1.09
normalized growth (S. cerevisiae deletion strains, locus YOL012C, strain htz1): 1.4
normalized growth (S. cerevisiae deletion strains, locus YOL147C, strain pex11, stronger effect = lower value): 0.915 (active)
normalized growth (S. cerevisiae deletion strains, locus YOR001W, strain rrp6, stronger effect = lower value): 1
normalized growth (S. cerevisiae deletion strains, locus YOR061W, strain CKA2, stronger effect = lower value): 0.986
normalized growth (S. cerevisiae deletion strains, locus YOR069W, strain VPS5, stronger effect = lower value): 0.968
normalized growth (S. cerevisiae deletion strains, locus YOR070C, strain gyp1, stronger effect = lower value): 0.998
normalized growth (S. cerevisiae deletion strains, locus YOR080W, strain dia2, stronger effect = lower value): 1.02
normalized growth (S. cerevisiae deletion strains, locus YOR083W, strain WHI5, stronger effect = lower value): 0.976
normalized growth (S. cerevisiae deletion strains, locus YOR106W, strain vam3, stronger effect = lower value): 1.03
normalized growth (S. cerevisiae deletion strains, locus YOR136W, strain idh2, stronger effect = lower value): 0.937
normalized growth (S. cerevisiae deletion strains, locus YOR144C, strain elg1, stronger effect = lower value): 0.917 (active)
normalized growth (S. cerevisiae deletion strains, locus YOR184W, strain ser1, stronger effect = lower value): 0.899
normalized growth (S. cerevisiae deletion strains, locus YOR231W, strain MKK1, stronger effect = lower value): 0.976
normalized growth (S. cerevisiae deletion strains, locus YOR265W, strain rbl2, stronger effect = lower value): 0.99
normalized growth (S. cerevisiae deletion strains, locus YOR270C, strain vph1, stronger effect = lower value): 1.11
normalized growth (S. cerevisiae deletion strains, locus YOR290C, strain snf2, stronger effect = lower value): 1
normalized growth (S. cerevisiae deletion strains, locus YOR316C, strain cot1, stronger effect = lower value): 0.919 (active)
normalized growth (S. cerevisiae deletion strains, locus YPL051W, strain arl3, stronger effect = lower value): 0.989
normalized growth (S. cerevisiae deletion strains, locus YPL055C, strain LGE1, stronger effect = lower value): 0.995
normalized growth (S. cerevisiae deletion strains, locus YPL078C, strain atp4, stronger effect = lower value): 1.04
normalized growth (S. cerevisiae deletion strains, locus YPL106C, strain sse1, stronger effect = lower value): 1.02
normalized growth (S. cerevisiae deletion strains, locus YPL240C, strain hsp82, stronger effect = lower value): 1.02
normalized growth (S. cerevisiae deletion strains, locus YPL241C, strain CIN2, stronger effect = lower value): 0.99
normalized growth (S. cerevisiae deletion strains, locus YPL256C, strain CLN2, stronger effect = lower value): 0.941
normalized growth (S. cerevisiae deletion strains, locus YPR119W, strain clb2, stronger effect = lower value): 0.896 (active)
normalized growth (S. cerevisiae deletion strains, locus YPR141C, strain kar3, stronger effect = lower value): 0.767 (active)
normalized growth (S. cerevisiae deletion strains, locus YPR163C, strain tif3, stronger effect = lower value): 0.885 (active)
normalized growth (S. cerevisiae deletion strains, locus YPR167C, strain met16, stronger effect = lower value): 0.906 (active)
normalized growth (S. cerevisiae deletion strains, strain wtn01, stronger effect = lower value): 0.917
normalized growth (S. cerevisiae strains, strain wild type, stronger effect = lower value): 1
